Data from PubChem BioAssay AID770 (SRMLSC, 2007).
Out of some 3,300 compounds screened, fewer than 10 were called active.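 Rule for the calls: active = growth inhibition above 90% in viable cell count at a single dose; inactive = growth inhibition below 90%.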 The list is a sample of the results.

Test: HT29 colon tumor cell growth inhibition, primary screen, imaging, high content imaging, 24 h, CellTiter-Glo (AID 770);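 for condensed nuclei: share of cells whose nuclear area falls below control median minus 1.5 SD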
Conditions: HT29 cell number by imaging, at 10 µM, stronger effect = higher value; for condensed nuclei: measured here: percent cells with condensed nuclei
[1] = measured here: ATP CellTiter-Glo viability

Row | Compound | growth inhibition | growth inhibition [1] | condensed nuclei
1 | c1ccc2c(c1)[nH]c1cnccc12 | 36.4% (inactive) | 17.6% | 3.43%
2 | CCOc1ccccc1-n1c(O)c(C=Nc2c(C)n(C)n(-c3ccccc3)c2=O)c(=O)[nH]c1=O | 100% (active) | -85.3% | 5.62%
3 | Cn1c(O)c(C=NC2CCN(Cc3ccccc3)CC2)c(=O)n(C)c1=O | 26.8% (inactive) | 3.87% | 6.67%
4 | CN1CC[C@@]23CCCC[C@@H]2[C@@H]1Cc1ccc(O)cc13 | -3.31% (inactive) | -18.2% | 4.84%
5 | CCCCCCn1c(O)c(C=Nc2c(C)n(C)n(-c3ccccc3)c2=O)c(=O)[nH]c1=O | -5.94% (inactive) | -9.79% | 3.03%
6 | C/C(Cl)=C/CC1(CN2CCCC2=O)C(=O)NC(=O)NC1=O | -10.6% (inactive) | -8.34% | 2.87%
7 | CCCCCCn1c(O)c(C=NC2CCN(Cc3ccccc3)CC2)c(=O)[nH]c1=O | 3.03% (inactive) | 23.3% | 1.13%
8 | Cc1c(N=Cc2c(O)n(CCc3ccccc3)c(=O)[nH]c2=O)c(=O)n(-c2ccccc2)n1C | 23.4% (inactive) | 16.4% | 7.53%
9 | C=CCOC(=O)C1=C(C)OC(N)=C(C#N)[C@@]12C(=O)N(CC(N)=O)c1ccccc12 | 19% (inactive) | -1.1% | 5.52%
10 | Cc1c2ccncc2c(C)c2c1[nH]c1ccccc12 | 95.1% (active) | 46.4% | 18.1%
